Among the data in the antibiotic and cytotoxicity screens of Wong et al. (2023) are growth inhibition call values, retold here.

Molecules are shown by their SMILES. In all, about 39,000 compounds went through this assay and about 500 (1.3%) were called active. Only a selection was taken, and actives are over-represented in it overall.

The test deals with S. aureus RN4220. Put plainly: growth inhibition call (relative growth <= 0.2). To be noted: 50 µM.
For `CNC[C@@H]1Oc2cc(C#CCN(C)C)ccc2S(=O)(=O)N([C@@H](C)CO)C[C@@H]1C`, the growth inhibition call was “inactive”.
As to `CCNC(=O)C[C@H]1C=C[C@H](NC(=O)C2CC2)[C@H](CO)O1`, the growth inhibition call was “inactive”.
For `CCS(=O)(=O)N1C[C@]2(CN(C2)S(=O)(=O)c2cn(cn2)C)c2c([nH]c3cc(ccc23)OC)[C@H]1CO`, the growth inhibition call is “inactive”.
For `O=C(O)c1cnc(N2CCCC2)nc1`, the growth inhibition call is “inactive”.
Consider `C[C@H]1CN([C@@H](C)CO)C(=O)c2cc(NC(=O)c3ccncc3)ccc2O[C@@H]1CN(C)S(=O)(=O)c1ccc(F)cc1`, for which the growth inhibition call was “inactive”.
With `O=C(Nc1cc(C(F)(F)F)cc(C(F)(F)F)c1)Nc1c(Br)cc(Br)cc1-c1nn[nH]n1`, the growth inhibition call was “active”.
As to `C[C@@H]1CN([C@@H](C)CO)C(=O)c2cccc(NS(=O)(=O)c3ccc(F)cc3)c2O[C@@H]1CN(C)S(C)(=O)=O`, the growth inhibition call is “inactive”.
The same measure for `COc1ccc(S(=O)(=O)N(C)C[C@@H]2OCCCC[C@@H](C)Oc3ccc(NC(=O)NC4CCCCC4)cc3C(=O)N([C@H](C)CO)C[C@H]2C)cc1`: “inactive”.
`CO[C@H]1CN(C)C(=O)c2ccc(NC(=O)Nc3cccc(F)c3)cc2OC[C@H](C)N(C(=O)Nc2c(C)noc2C)C[C@@H]1C`: the growth inhibition call was “inactive”.
For the compound `NC[C@@H]1O[C@H](O[C@H]2[C@@H](O)[C@H](O[C@@H]3[C@@H](O)[C@H](N)C[C@H](N)[C@H]3O[C@@H]3O[C@H](CO)[C@@H](O)C[C@H]3N)O[C@@H]2CO)[C@H](N)[C@@H](O)[C@@H]1O[C@H]1O[C@H](CO)[C@@H](O)[C@H](O)[C@@H]1O`, the growth inhibition call was “inactive”.
In the case of `C[C@H](O)C#Cc1cnc2c(c1)C(=O)N([C@@H](C)CO)C[C@@H](C)[C@H](CN(C)Cc1cncnc1)O2`, the growth inhibition call is “inactive”.
`COc1ccc(NC(=O)N(C)C[C@H]2Oc3c(NC(=O)c4cc(C)nn4C)cccc3C(=O)N([C@H](C)CO)C[C@H]2C)cc1`: the growth inhibition call was “inactive”.
On to `CS(=O)(=O)O.CSc1ccc2c(c1)C(N1CCN(C)CC1)Cc1ccccc1S2` (stereo not drawn), for which the growth inhibition call was “active”.
Regarding `O=C(C[C@H]1CC[C@H]2[C@@H](COC[C@H](O)CN2S(=O)(=O)c2ccccc2)O1)N1CCOCC1`, the growth inhibition call is “inactive”.
For `C[C@@H]1CN([C@H](C)CO)C(=O)CCCn2nncc2CO[C@@H]1CN(C)C(=O)Nc1cccc(C(F)(F)F)c1`, the growth inhibition call is “active”.
The same measure for `COc1ccc(NC(=O)Nc2ccc3c(c2)C(=O)N([C@@H](C)CO)C[C@@H](C)[C@H](CN(C)Cc2ccncc2)OCCCC[C@@H](C)O3)cc1`: “inactive”.
For `C=CC1=C(C(=O)O)N2C(=O)C(NC(=O)C(=NOCC(=O)O)c3csc(N)n3)C2SC1` (stereo not drawn), the growth inhibition call was “inactive”.
Regarding `O=P(O)(O)C(Sc1ccc(Cl)cc1)P(=O)(O)O`, the growth inhibition call is “inactive”.
As for `NCCCC[C@H](NC(=O)[C@@H]1CCCN1C(=O)[C@@H]1CSSC[C@H](N)C(=O)N[C@@H](Cc2ccccc2)C(=O)N[C@@H](Cc2ccccc2)C(=O)NC(CCC(N)=O)C(=O)N[C@@H](CC(N)=O)C(=O)N1)C(=O)NCC(N)=O` (stereo partly drawn), the entry is “inactive”.
On to `C[C@@H](Oc1ccccc1Cl)c1nc2ccc(Cl)cc2[nH]1`, for which the growth inhibition call was “active”.
On to `CNC1C(OC2OC(CO)C(N)C(O)C2O)OC2CC(N)C(OC3C(N)CC(N)C(O)C3O)OC2C1O.O=S(=O)(O)O` (stereo not drawn), for which the growth inhibition call was “active”.
For the compound `Cn1cnc(CCNC(=O)C[C@@H]2CC[C@@H]3[C@H](COC[C@H](O)CN3C(=O)Nc3ccc(C(F)(F)F)cc3)O2)c1`, the growth inhibition call was “active”.
Take `C[C@H]1CN([C@@H](C)CO)C(=O)c2cc(NC(=O)CCN3CCOCC3)ccc2O[C@H]1CN(C)CC1CCCCC1`: the growth inhibition call is “inactive”.
With `C[C@@H]1CN([C@H](C)CO)C(=O)CCCn2nncc2CO[C@H]1CN(C)C(=O)Nc1ccc(C(C)(C)C)cc1`, the growth inhibition call is “inactive”.
On to `C[C@H](O)[C@H](O)[C@@H](O)[C@@H](O)/C=N/NC(=O)c1ccc(C(=O)NO)cc1`, for which the growth inhibition call was “inactive”.
With `C[C@@H]1CN([C@H](C)CO)C(=O)Cc2cc(NC(=O)CCN3CCOCC3)ccc2O[C@@H]1CN(C)C(=O)Nc1ccc2c(c1)OCO2`, the growth inhibition call was “inactive”.
As for `c1ccc(-c2nc(C34CC5CC(CC(C5)C3)C4)cs2)cc1`, the entry is “inactive”; as for `C[C@H]1CN([C@@H](C)CO)C(=O)c2cc(C#Cc3ccc(F)cc3)cnc2O[C@@H]1CN(C)CC1CCOCC1`, “inactive”; as for `O=C(C[C@H]1CC[C@H]2[C@@H](COC[C@@H](O)CN2S(=O)(=O)c2ccc(Cl)cc2)O1)NCC1CCCCC1`, “inactive”.
As to `C[C@@H]1CCCCO[C@@H](CN(C)S(=O)(=O)c2cccs2)[C@H](C)CN([C@H](C)CO)C(=O)c2cc(NC(=O)c3ccccc3)ccc2O1`, the growth inhibition call is “inactive”.
In the case of `C=CCc1ccc(O[C@@H]2O[C@H](CO[C@@H]3O[C@@H](C)[C@H](O)[C@@H](O)[C@H]3O)[C@@H](O)[C@H](O)[C@H]2O)c(O)c1`, the growth inhibition call was “inactive”.
For `COC(=O)c1c(C)cc(OC(=O)c2c(C)cc(O)c(C=O)c2O)c(C)c1O`, the growth inhibition call was “inactive”.
With `COc1ccc2c3c(n(c2c1)C)[C@@H](CO)N(C[C@]13CN(C1)C(=O)CN(C)C)C(=O)CN(C)C`, the growth inhibition call was “inactive”.
With `COc1ccc(NC(=O)Nc2ccc3c(c2)C(=O)N([C@@H](C)CO)C[C@@H](C)[C@H](CN(C)Cc2ccc(C(=O)O)cc2)OCCCC[C@H](C)O3)cc1`, the growth inhibition call is “inactive”.
On to `COCC(=O)Nc1ccc2c(c1)C(=O)N(C)[C@@H]1CC[C@@H](CC(=O)N3CCc4ccccc4C3)O[C@H]1CO2`, for which the growth inhibition call was “inactive”.
In the case of `C[C@@H]1CN([C@@H](C)CO)C(=O)c2cc(NC(=O)CCN3CCOCC3)ccc2O[C@@H]1CN(C)C(=O)Nc1ccccc1`, the growth inhibition call was “inactive”.
Take `Cn1cnc(CCNC(=O)C[C@@H]2CC[C@H]3[C@@H](COC[C@H](O)CN3C(=O)Nc3ccc(Cl)cc3)O2)c1`: the growth inhibition call is “inactive”.
The same measure for `CC(=O)O`: “inactive”.
In the case of `Cc1noc(C)c1NC(=O)Nc1ccc2c(c1)C(=O)N([C@@H](C)CO)C[C@@H](C)[C@H](CN(C)C(=O)Nc1ccc(F)cc1)OCCCC[C@@H](C)O2`, the growth inhibition call was “inactive”.
Regarding `C[C@H]1CCCCO[C@H](CN(C)C(=O)C2CCCCC2)[C@@H](C)CN([C@@H](C)CO)C(=O)c2cc(NC(=O)c3ccccc3)ccc2O1`, the growth inhibition call was “inactive”.
On to `COc1ccc(COC[C@]23N=C4SCc5ccccc5CN4[C@H](c4ccccc4O2)[C@H]3COC(=O)NCCCCCC(=O)NO)cc1`, for which the growth inhibition call is “inactive”.
For `C[C@@H]1CN([C@H](C)CO)C(=O)c2cc(NC(=O)C3CCCCC3)ccc2O[C@@H](C)CCCCO[C@@H]1CN(C)C(=O)Nc1ccccc1`, the growth inhibition call was “inactive”.
As for `C[C@H]1CN([C@@H](C)CO)C(=O)c2cc(C#Cc3ccccc3F)cnc2O[C@@H]1CN(C)C(=O)C1CCOCC1`, the entry is “inactive”; as for `C[C@H](CO)N1C[C@H](C)[C@@H](CN(C)S(=O)(=O)c2cn(C)cn2)OCCCC[C@H](C)Oc2ccc(NC(=O)Nc3ccc(C(F)(F)F)cc3)cc2C1=O`, “inactive”; as for `O=C(C[C@H]1CC[C@H]2[C@@H](COC[C@H](O)CN2C(=O)Nc2cccc(Cl)c2)O1)NCc1ccccc1F`, “inactive”.
The same measure for `CNC(=O)Cn1cc(Br)cn1`: “inactive”.
With `C[C@@H]1CN([C@H](C)CO)S(=O)(=O)c2ccc(C#Cc3ccccc3)cc2O[C@@H]1CN(C)C(=O)CN(C)C`, the growth inhibition call was “active”.
As to `COC(=O)CCc1ccc(OC)cc1O`, the growth inhibition call was “inactive”.
The same measure for `C[C@@H]1CN([C@@H](C)CO)S(=O)(=O)c2ccc(-c3cccc(C#N)c3)cc2O[C@H]1CN(C)C(=O)c1cccnc1`: “inactive”.
The same measure for `Cc1noc(C)c1NC(=O)N(C)C[C@@H]1OCCCC[C@@H](C)Oc2ccc(NC(=O)Cc3ccccc3)cc2C(=O)N([C@@H](C)CO)C[C@@H]1C`: “inactive”; for `O=C1O[C@H](c2ccccc2)[C@H](c2ccccc2)N2[C@H]1[C@@H](C(=O)O)[C@]1(C(=O)Nc3ccc(C#CC4=CCCCC4)cc31)[C@H]2c1ccc(O)cc1`: “active”.
On to `CSc1nc(C)cc(NC(N)=O)n1`, for which the growth inhibition call is “inactive”.
As for `CC(=O)OC[C@H]1O[C@H](n2ccc(=O)[nH]c2=O)[C@@H](OC(C)=O)[C@@H]1OC(C)=O`, the growth inhibition call was “inactive”.
Regarding `COc1ccc(/C=C/CN2CCC(C(=O)N[C@@H](c3ccc(-c4ccccc4)cc3)c3cnccn3)CC2)cc1`, the growth inhibition call was “active”.
Regarding `CC1=C(C(=O)O)N2C(=O)[C@@H](NC(=O)[C@H](N)c3ccc(O)cc3)[C@H]2SC1`, the growth inhibition call was “active”.
For `C[C@@H]1CCCCO[C@@H](CN(C)CC2CCCCC2)[C@@H](C)CN([C@@H](C)CO)C(=O)c2cc(NC(=O)C3CCCCC3)ccc2O1`, the growth inhibition call was “inactive”.
Turning to `CO/N=C(\C(=O)N[C@@H]1C(=O)N2C(C(=O)O)=C(C[N+]3(C)CCCC3)CS[C@H]12)c1csc(N)n1`, the growth inhibition call was “active”.
Regarding `COc1ccccc1CNC(=O)C[C@H]1C[C@H]2c3cc(NC(=O)NC4CCCC4)ccc3O[C@H]2[C@H](CO)O1`, the growth inhibition call was “inactive”.
In the case of `Cc1ccc(S(=O)(=O)N(C)C[C@@H]2OCCCC[C@H](C)Oc3ccc(NC(=O)c4ccccc4)cc3C(=O)N([C@@H](C)CO)C[C@H]2C)cc1`, the growth inhibition call was “inactive”.
The same measure for `C[C@H](CO)N1C[C@H](C)[C@H](CN(C)Cc2ccccc2C(F)(F)F)OCc2ccccc2-c2ccccc2C1=O`: “inactive”.
Take `C[C@@H]1CCCCO[C@@H](CN(C)C(=O)c2ccccc2)[C@H](C)CN([C@@H](C)CO)C(=O)c2cc(NC(=O)Nc3cccc4ccccc34)ccc2O1`: the growth inhibition call is “inactive”.
Regarding `c1n[nH]nc1SSc1cn[nH]n1`, the growth inhibition call is “active”.
As to `COc1ccc(NC(=O)N(C)C[C@H]2OCCCC[C@H](C)Oc3ccc(NS(=O)(=O)c4ccc(F)cc4)cc3C(=O)N([C@@H](C)CO)C[C@H]2C)cc1`, the growth inhibition call is “inactive”.
With `C[C@H]1CN([C@@H](C)CO)C(=O)c2cccc(NS(=O)(=O)c3cn(C)cn3)c2O[C@H]1CN(C)S(=O)(=O)c1cn(C)cn1`, the growth inhibition call is “inactive”.
As for `CSc1cccc2sc(Nc3ccc(Cl)cc3)nc12`, the growth inhibition call was “active”.
Regarding `Cc1noc(C)c1NC(=O)Nc1ccc2c(c1)C(=O)N([C@@H](C)CO)C[C@@H](C)[C@@H](CN(C)Cc1ccc(C(=O)O)cc1)OCCCC[C@H](C)O2`, the growth inhibition call was “inactive”.
With `CNC(CC(C)C)C(=O)NC1C(=O)NC(CC(N)=O)C(=O)NC2C(=O)NC3C(=O)NC(C(=O)NC(C(=O)O)c4cc(O)cc(O)c4-c4cc3ccc4O)C(O)c3ccc(c(Cl)c3)Oc3cc2cc(c3OC2OC(CO)C(O)C(O)C2OC2CC(C)(N)C(O)C(C)O2)Oc2ccc(cc2Cl)C1O.Cl` (stereo not drawn), the growth inhibition call is “active”.
With `Brc1ccc(CSc2c[nH]c3ccccc23)cc1`, the growth inhibition call was “active”.
Take `C[C@H]1CN([C@@H](C)CO)S(=O)(=O)c2ccc(C#CC(C)(C)O)cc2O[C@H]1CN(C)Cc1ccc(F)cc1`: the growth inhibition call is “inactive”.
On to `C[C@@H]1CCCCO[C@H](CN(C)Cc2ccc(C(F)(F)F)cc2)[C@H](C)CN([C@@H](C)CO)C(=O)c2cc(N(C)C)ccc2O1`, for which the growth inhibition call is “inactive”.
As for `O=c1[nH]c(=O)n(C2CC(O)C(CO)O2)cc1I` (stereo not drawn), the growth inhibition call was “inactive”.
As for `Cl.N=C(NN=Cc1ccc(Cl)cc1)NN=Cc1ccc(Cl)cc1`, the entry is “inactive”; as for `C[C@@H]1CN([C@H](C)CO)C(=O)c2cc(NC(=O)Nc3ccc(C(F)(F)F)cc3)ccc2O[C@@H]1CN(C)Cc1ccccc1`, “inactive”.
`CCCCCCCCCCCCCCCC(=O)OCC(NC(=O)C(Cl)Cl)C(O)c1ccc([N+](=O)[O-])cc1` (stereo not drawn): the growth inhibition call was “inactive”.
The same measure for `C[C@H]1CN([C@@H](C)CO)C(=O)c2cc(C#CC3(O)CCCC3)cnc2O[C@@H]1CN(C)S(C)(=O)=O`: “inactive”; for `C[C@H](CO)N1C[C@H](C)[C@@H](CN(C)Cc2ccc(C(=O)Nc3ccccc3N)cc2)Oc2c(NS(=O)(=O)c3cn(C)cn3)cccc2C1=O`: “inactive”.
For `COc1ccc(S(=O)(=O)N(C)C[C@H]2OCCCC[C@H](C)Oc3ccc(NS(C)(=O)=O)cc3C(=O)N([C@H](C)CO)C[C@H]2C)cc1`, the growth inhibition call is “inactive”.
The same measure for `C[N+](C)(CCOc1ccccc1)Cc1ccccc1.O=C(O)c1cc2ccccc2c(Br)c1O`: “inactive”.
